From PubChem BioAssay come the findings set out here.

As a reminder, the inhibition is the relative decrease from the control value, in per cent.

Experiment [1] has as its target Nuclear receptor coactivator 3 (Homo sapiens) (UniProt Q9Y6Q9). Briefly: NCOA3 GAL4-fusion reporter inhibition – cell-based, luminescence, quadruplicate, confirmation (AID 588792;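 active = mean inhibition over 43.08%, the solvent-only control mean plus 3 SD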;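 also: 0% = DMSO treated cells and 100% = gossypol at 36 µM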). To be noted: HEK293 GAL4-SRC3 luciferase reporter, at 3.6 µM, active compounds read high.
The subject of experiment [2] is transactivating tegument protein VP16 (Human herpesvirus 1), Gal4-VP16 luciferase reporter. Briefly: repression of VP16-driven luciferase reporter – cell-based, luminescence, high throughput, counter-screen for SRC3 inhibitor project (AID 588794). To be noted: mammalian cells, at 3.6 µM, active compounds read high.
In experiment [3] the target is Nuclear receptor coactivator 1 (Homo sapiens) (UniProt Q15788). Briefly: NCOA1 GAL4-fusion reporter inhibition – cell-based, luminescence, quadruplicate, confirmation (AID 588820;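 active = mean inhibition above 46.68%, the untreated control wells mean plus 3 SD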;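 also: 0% = DMSO wells and 100% = gossypol 36 µM treated wells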). The note with it: HEK293 GAL4-SRC1 luciferase reporter, at 3.6 µM, active compounds read high.
The nature of experiment [4]: repression of VP16-driven luciferase reporter – cell-based, luminescence, high throughput, counter-screen for SRC1 inhibitor project (AID 588824; in the data active = inhibition above about 25%). To be noted: cell-based VP16 transactivation luciferase luminescence; at 3.6 µM; active compounds read high. (Reporter assays use an easily measured gene product as a stand-in for the process of interest.)
The nature of experiment [5]: StAR promoter reporter inhibitors, counter-screen for LRH-1 inverse agonist project, cell-based, luminescence, high throughput (AID 651611; in the data active = inhibition above about 28%). The note with it: StAR promoter luciferase reporter counterscreen, at 3.6 µM, active compounds read high. On the technique in general: The purpose of a counterscreen is to sort out artefacts and off-target activity.
Experiment [6] deals with Nuclear receptor subfamily 5 group A member 2 (Homo sapiens) (UniProt O00482). The experiment is described as follows: NR5A2 activity suppression in reporter cells – cell-based, luminescence, confirmation (AID 651613; in the data active = inhibition above about 42%;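 also: HEK293T cells co-transfected with LRH-1 and StAR promoter luciferase reporter; 0% = vehicle wells and 100% = parental cells lacking receptor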). The note with it: cell-based LRH-1 luciferase reporter, inverse agonism; at 3.6 µM; active compounds read high.
Experiment [7] has as its target Steroidogenic factor 1 (Homo sapiens) (UniProt Q13285). The experiment is described as follows: inverse agonism at SF1 nuclear receptor – cell-based, luminescence, high throughput, counter-screen for LRH-1 inverse agonist project (AID 651614; in the data active = inhibition above about 44%;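 also: cells cotransfected with StAR promoter reporter and SF1 expression vector; 0% = vehicle on cells with receptor and 100% = vehicle on cells lacking receptor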). The note with it: cell-based SF1 luciferase reporter, at 3.6 µM, active compounds read high.
Experiment [8] in a line: compounds suppressing VP16-driven luciferase signal – cell-based, luminescence, high throughput, counter-screen for LRH-1 inverse agonist project (AID 651615; in the data active = inhibition above about 33%). To be noted: Gal4-VP16 luciferase reporter cells, at 3.6 µM, active compounds read high.
Experiment [9] relates to transactivating tegument protein VP16 (Human herpesvirus 1). The experiment is described as follows: compounds suppressing VP16-driven luciferase signal – cell-based, luminescence, single concentration, counter-screen for SRC2 inhibitor project (AID 652007; in the data active = inhibition above about 36%). To be noted: cell-based VP16 transactivation luciferase reporter, at 8.9 µM, active compounds read high.
Experiment [10] addresses Nuclear receptor coactivator 2 (Homo sapiens) (UniProt Q15596). Briefly: inhibition of GAL4-SRC2 driven luciferase expression – cell-based, luminescence, HEK293, triplicate, confirmation (AID 652008;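 active = mean inhibition above 46.5%, the solvent-only control mean plus 3 SD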;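 also: 0% = DMSO-treated cells and 100% = Gossypol at 36 µM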). To be noted: HEK293 GAL4-SRC2 luciferase reporter, at 8.9 µM, active compounds read high.

Several values for one entry are separate records, joined by “and”; a condition that tells them apart may be missing. Equal entries are not always repeated. Unmarked numbers belong to inactive results. Activity calls are given as the source filed them. Rule as the data show it, unless noted: active = inhibition above about 30%; inactive = the rest.

Sequence of Nuclear receptor coactivator 3 (Homo sapiens) (Q9Y6Q9 whole entry, looked up, the tested form may be a part): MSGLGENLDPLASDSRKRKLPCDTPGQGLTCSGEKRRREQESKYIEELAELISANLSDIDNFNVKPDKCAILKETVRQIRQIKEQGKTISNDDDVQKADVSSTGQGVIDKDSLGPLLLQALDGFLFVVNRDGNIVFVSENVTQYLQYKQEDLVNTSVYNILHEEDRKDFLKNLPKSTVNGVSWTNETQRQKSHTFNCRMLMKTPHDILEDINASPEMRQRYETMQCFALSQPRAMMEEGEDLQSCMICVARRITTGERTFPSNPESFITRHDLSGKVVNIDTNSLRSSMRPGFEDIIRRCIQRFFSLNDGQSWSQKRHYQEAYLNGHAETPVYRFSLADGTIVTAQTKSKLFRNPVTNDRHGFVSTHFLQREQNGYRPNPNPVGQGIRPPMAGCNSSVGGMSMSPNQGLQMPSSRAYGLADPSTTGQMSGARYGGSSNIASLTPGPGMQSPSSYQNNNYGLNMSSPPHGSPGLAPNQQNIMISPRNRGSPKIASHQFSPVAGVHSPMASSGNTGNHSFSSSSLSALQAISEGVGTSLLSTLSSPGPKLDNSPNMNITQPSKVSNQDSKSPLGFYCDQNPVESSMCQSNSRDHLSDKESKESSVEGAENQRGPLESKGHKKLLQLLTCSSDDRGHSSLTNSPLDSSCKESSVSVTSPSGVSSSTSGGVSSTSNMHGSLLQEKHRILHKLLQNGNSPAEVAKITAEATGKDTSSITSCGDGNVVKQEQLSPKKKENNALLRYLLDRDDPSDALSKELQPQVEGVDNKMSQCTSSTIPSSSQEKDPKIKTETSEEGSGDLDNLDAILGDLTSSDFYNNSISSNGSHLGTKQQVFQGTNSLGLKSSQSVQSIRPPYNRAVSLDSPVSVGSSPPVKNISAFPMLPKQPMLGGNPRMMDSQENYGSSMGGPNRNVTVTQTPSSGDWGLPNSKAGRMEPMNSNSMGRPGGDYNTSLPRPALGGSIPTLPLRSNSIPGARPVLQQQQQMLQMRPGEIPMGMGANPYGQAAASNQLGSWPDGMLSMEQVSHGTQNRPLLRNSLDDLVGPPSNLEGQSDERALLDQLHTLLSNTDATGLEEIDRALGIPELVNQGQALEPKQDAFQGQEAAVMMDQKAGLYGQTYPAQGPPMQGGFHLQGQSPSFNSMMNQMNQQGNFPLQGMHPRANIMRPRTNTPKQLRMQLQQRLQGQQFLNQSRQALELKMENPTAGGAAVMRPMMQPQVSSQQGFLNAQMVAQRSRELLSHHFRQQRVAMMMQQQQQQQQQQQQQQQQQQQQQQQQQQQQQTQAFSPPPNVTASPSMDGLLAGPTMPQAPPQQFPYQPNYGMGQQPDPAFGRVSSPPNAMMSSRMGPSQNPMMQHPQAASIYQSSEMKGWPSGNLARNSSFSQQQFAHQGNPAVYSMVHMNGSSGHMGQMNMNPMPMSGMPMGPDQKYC
Sequence of Nuclear receptor coactivator 2 (Homo sapiens) (Q15596 whole entry, looked up, the tested form may be a part): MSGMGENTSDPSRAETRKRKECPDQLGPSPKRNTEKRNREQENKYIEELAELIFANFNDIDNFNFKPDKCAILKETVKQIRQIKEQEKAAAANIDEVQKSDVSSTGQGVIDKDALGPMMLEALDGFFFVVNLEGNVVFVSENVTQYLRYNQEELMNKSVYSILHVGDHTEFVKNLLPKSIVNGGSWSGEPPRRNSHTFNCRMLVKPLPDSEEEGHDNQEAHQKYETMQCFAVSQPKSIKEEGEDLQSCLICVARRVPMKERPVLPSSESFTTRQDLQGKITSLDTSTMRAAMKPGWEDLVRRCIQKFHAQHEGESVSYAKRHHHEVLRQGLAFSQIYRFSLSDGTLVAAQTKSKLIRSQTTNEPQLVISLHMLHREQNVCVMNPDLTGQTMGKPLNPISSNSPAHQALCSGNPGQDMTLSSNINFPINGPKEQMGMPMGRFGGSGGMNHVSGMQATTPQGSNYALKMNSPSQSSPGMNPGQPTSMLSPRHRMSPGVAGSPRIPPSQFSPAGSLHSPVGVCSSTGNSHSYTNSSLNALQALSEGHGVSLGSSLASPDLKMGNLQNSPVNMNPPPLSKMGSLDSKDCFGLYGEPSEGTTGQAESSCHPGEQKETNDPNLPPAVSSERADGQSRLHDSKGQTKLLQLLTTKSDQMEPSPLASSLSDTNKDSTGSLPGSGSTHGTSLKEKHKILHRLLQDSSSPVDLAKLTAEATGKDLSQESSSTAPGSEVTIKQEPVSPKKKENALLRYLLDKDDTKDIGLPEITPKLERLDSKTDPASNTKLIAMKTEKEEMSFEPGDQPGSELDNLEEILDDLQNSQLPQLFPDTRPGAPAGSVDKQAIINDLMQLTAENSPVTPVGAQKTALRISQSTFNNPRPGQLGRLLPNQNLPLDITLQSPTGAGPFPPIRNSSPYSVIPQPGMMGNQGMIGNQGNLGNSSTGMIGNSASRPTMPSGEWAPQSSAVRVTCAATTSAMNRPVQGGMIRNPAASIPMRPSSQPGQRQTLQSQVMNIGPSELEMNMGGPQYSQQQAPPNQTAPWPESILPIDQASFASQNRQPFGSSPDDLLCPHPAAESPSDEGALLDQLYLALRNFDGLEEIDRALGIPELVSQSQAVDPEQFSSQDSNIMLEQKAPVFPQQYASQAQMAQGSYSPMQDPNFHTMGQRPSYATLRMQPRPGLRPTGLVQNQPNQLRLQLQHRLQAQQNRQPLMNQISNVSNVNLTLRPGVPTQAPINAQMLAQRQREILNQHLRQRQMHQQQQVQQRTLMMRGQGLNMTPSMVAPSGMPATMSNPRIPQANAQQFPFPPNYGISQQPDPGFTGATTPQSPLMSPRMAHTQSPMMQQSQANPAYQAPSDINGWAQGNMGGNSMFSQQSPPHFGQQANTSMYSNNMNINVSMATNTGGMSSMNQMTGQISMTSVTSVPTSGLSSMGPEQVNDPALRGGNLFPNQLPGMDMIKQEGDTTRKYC
Sequence of Steroidogenic factor 1 (Homo sapiens) (Q13285 whole entry, looked up, the tested form may be a part): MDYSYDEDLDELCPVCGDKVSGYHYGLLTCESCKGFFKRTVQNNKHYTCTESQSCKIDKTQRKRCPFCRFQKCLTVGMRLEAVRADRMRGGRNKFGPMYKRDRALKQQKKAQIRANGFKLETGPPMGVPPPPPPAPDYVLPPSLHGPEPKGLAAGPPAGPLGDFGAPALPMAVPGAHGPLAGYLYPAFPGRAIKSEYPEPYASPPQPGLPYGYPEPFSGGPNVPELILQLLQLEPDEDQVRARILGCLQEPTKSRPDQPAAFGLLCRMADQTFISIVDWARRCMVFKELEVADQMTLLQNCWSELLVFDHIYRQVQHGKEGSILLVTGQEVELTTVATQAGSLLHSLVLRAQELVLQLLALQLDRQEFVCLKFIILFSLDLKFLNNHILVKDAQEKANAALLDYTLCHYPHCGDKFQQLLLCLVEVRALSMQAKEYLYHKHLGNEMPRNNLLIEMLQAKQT
Sequence of Nuclear receptor subfamily 5 group A member 2 (Homo sapiens) (O00482 whole entry, looked up): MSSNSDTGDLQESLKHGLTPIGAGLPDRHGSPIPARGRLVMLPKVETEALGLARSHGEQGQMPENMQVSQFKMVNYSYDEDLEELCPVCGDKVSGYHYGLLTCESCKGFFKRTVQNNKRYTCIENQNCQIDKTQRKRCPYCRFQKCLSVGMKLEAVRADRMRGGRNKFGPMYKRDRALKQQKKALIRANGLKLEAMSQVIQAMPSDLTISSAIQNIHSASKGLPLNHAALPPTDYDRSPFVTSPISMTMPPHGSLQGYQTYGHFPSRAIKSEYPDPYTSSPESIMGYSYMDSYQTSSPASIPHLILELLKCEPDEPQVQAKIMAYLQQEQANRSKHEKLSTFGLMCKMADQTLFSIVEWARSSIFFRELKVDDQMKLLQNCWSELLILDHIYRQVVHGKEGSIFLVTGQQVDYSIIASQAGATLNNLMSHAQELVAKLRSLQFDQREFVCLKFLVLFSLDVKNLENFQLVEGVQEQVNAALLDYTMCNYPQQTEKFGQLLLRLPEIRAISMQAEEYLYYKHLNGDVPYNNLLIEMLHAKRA

Turning to `CC1CCC(C(C)C)C(OC(=O)Cn2c(-c3ccccc3)[n+](C)c3ccccc32)C1` (stereo not given), the inhibition in [1] is 74.8% (active) and 54.2% (active); in experiment [2] it was 76.2% (active) and 68% (active); in experiment [3], 55.1% (active) and 49.6% (active); in experiment [4], 75.8% (active) and 65.7% (active); in [5], 54% (active); in experiment [6], 108% (active). For the same molecule, the inhibition in [7] is 83.8% (active); in [8], 94.5% (active); in experiment [9], 49.1% (active); in [10], 30.4%.
As for `CC(C)(C)c1ccc(C(=O)Nc2ccc(CC(=O)O)cc2)o1`, the inhibition in experiment [1] was 54.1% (active); in experiment [2], 40% (active); in [3], 37.9%; in experiment [4], 42% (active); in [5], 45.1% (active); in experiment [6] it was 52.5% (active). Besides, the inhibition is 46.9% (active) in [7], 37.7% (active) in experiment [8], 70.2% (active) in [9] and 92.1% (active) in [10].
Regarding `O=C(OCCC12CC3CC(CC(C3)C1)C2)c1ccc(NCc2cc(O)ccc2O)cc1`, the inhibition in [1] is 88.1% (active); in experiment [2], 25.4%; in experiment [3] it was 11.1%; in experiment [4], 57.7% (active); in experiment [5], 72.6% (active); in [6], 80.7% (active). Besides, the inhibition in experiment [7] was 75.3% (active); in experiment [8] it was 83.8% (active); in experiment [9] it was 97.1% (active); in experiment [10] it was 98.4% (active).
As for `CCCN(CC)c1ncnc2[nH]ncc12`, the inhibition in [1] is 72.3% (active); in [2], 52.6% (active); in experiment [3] it was 71.4% (active); in experiment [4], 50.1% (active); in experiment [5], 25.9%; in experiment [6] it was 45% (active). Also, the inhibition in [7] was 37.1%; in experiment [8], 69.2% (active); in experiment [9] it was -9.97%; in experiment [10] it was 43.2%.
Turning to `Cc1ccc(/C=C2/SC(=S)N(CCCC(=O)Nc3ccc(O)cc3)C2=O)cc1`, the inhibition was 57% (active) in experiment [1]; 12.8% in [2]; 41.2% in experiment [3]; 3.55% in experiment [4]; 55% (active) in experiment [5]; 6.39% in experiment [6]. The inhibition in experiment [7] was 52.3% (active); in [8], -5.05%; in [9], 43.6% (active); in [10] it was 54.1% (active).
On to `COc1ccc2cc3c(N)nn(C(=O)c4ccccc4Cl)c3nc2c1`, for which the inhibition is 74.4% (active) in experiment [1]; 64.5% (active) in experiment [2]; 60.9% (active) in [3]; 62.6% (active) in experiment [4]; 47.3% (active) in experiment [5]; 75.6% (active) in experiment [6]. Moreover, the inhibition in experiment [7] is 59.1% (active); in experiment [8], 81.6% (active); in [9], -12.1%; in [10], 50% (active).
`S=C(NCCCCN(Cc1ccc(Cl)cc1)c1ccc(Br)cn1)NCCCc1cnc[nH]1`: the inhibition is 93.1% (active) in experiment [1]; 72.5% (active) in experiment [2]; 76.5% (active) in [3]; 60.9% (active) in experiment [4]; 90.1% (active) in experiment [5]; 103% (active) in experiment [6]. Besides, the inhibition in experiment [7] was 96.7% (active); in experiment [8], 86.5% (active); in experiment [9], 23.1%; in experiment [10], 54.5% (active).
Consider `CCOc1ccc(-c2noc(CCC(=O)O)n2)cc1`, for which the inhibition in experiment [1] was 18.2%; in [2] it was 15.1%; in experiment [3], 18.5%; in experiment [4], 5%; in experiment [5], 27.3%; in experiment [6] it was 38.4%. Besides, the inhibition in experiment [7] is 23.1%; in experiment [8] it was 23.4%; in experiment [9] it was 71.3% (active); in [10] it was 86.1% (active).
On to `Cc1cc(C)c(C(=O)/C=C/c2cccc3ccccc23)c(=O)[nH]1`, for which the inhibition was 72.8% (active) in [1]; 56.7% (active) in experiment [2]; 55.2% (active) in experiment [3]; 63.5% (active) in experiment [4]; 94% (active) in experiment [5]; 110% (active) in [6]. Besides, the inhibition in experiment [7] was 97.8% (active); in experiment [8] it was 94.3% (active); in [9], 47.2% (active); in experiment [10], 65.3% (active).
As to `COc1ccc(S(=O)(=O)N2CCOCC2)cc1NC(=O)CCNC(=O)c1ccc([N+](=O)[O-])cc1`, the inhibition was 88.6% (active) in experiment [1]; 60.8% (active) in experiment [2]; 75.6% (active) in [3]; 33.3% (active) in experiment [4]; 89.2% (active) in experiment [5]; 99.3% (active) in experiment [6]. The inhibition in experiment [7] is 95.5% (active); in experiment [8] it was 72.9% (active); in [9], 4.19%; in experiment [10] it was 49.4% (active).
In the case of `Cc1cc(C(=O)CSc2ccc(F)cc2)cc(C)c1OC(=S)N(C)C`, the inhibition in experiment [1] was 41.6%; in experiment [2], 43.6% (active); in [3], 2.12%; in experiment [4], -8.86%; in [5], -28.6%; in [6], -65.3%. The inhibition is -23.4% in experiment [7], -17.3% in experiment [8], 22.6% in experiment [9] and 65.7% (active) in experiment [10].
Turning to `COc1ccc(CNC(=O)c2cccc3c(-c4cccc(C(N)=O)c4)coc23)cc1OC`, the inhibition in [1] is 30.4%; in experiment [2], 52% (active); in experiment [3], 3.09%; in experiment [4], 50.2% (active); in [5], 62.9% (active); in experiment [6], 69.7% (active). In addition, the inhibition in experiment [7] is 68.7% (active); in experiment [8], 73.6% (active); in [9], 34.4%; in experiment [10], 37.8%.
Take `CCCc1ccc(C(=O)O/N=C(\N)c2ccccn2)cc1`: the inhibition in [1] is 16.8%; in experiment [2], -24.7%; in [3], -82.5%; in experiment [4] it was -63.2%; in [5], -12.5%; in experiment [6] it was -85.8%. Also, the inhibition in [7] is 2.79%; in experiment [8], -41.9%; in experiment [9], -18.6%; in [10], 31.1%.
